# Rows were chosen to be rich in hits. Some 12% of all compounds tested hit in one or more screens of this group.
# G9a inh: G9a (human) methyltransferase inhibition | AID 504332 | 8.8% of 350,000 active | Q96KQ7 | Potency, µM (highest dose often 102 µM), without a hit: at the highest dose activity, negative = inhibition, actives largely listed as inhibitors | G9a H3K9 monomethylation, AlphaScreen, 2 h; note: % is set by controls: 0 for no effect and ±100 for the full control effect; nearly all actives have a fitted effect of over 75% in size
#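 Signal arises when biotinylated H3K9 peptide, once monomethylated, bridges streptavidin donor and antibody-captured acceptor beads. Enzyme at 20 nM was preincubated 15 min with test compounds; peptide 500 nM and SAM 20 uM then reacted for 2 h.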
# HP1b binding inh: HP1-beta chromodomain-methylated histone interaction inhibition; P83916; AlphaScreen HP1-beta / biotin-H3K9me3 peptide binding; Potency, µM (titrated, usually from 114 µM), for inactives: at the top dose activity change, negative = inhibition, hits mostly inhibitors; 0.56% of 390,000 active; AID 540317; note: nearly all actives have a fitted effect of over 70% in size
#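 HP1-beta protein (50 nM final) preincubated 30 min at room temperature with biotinylated H3(1-18)K9me3 peptide (50 nM) in PBS pH 7.4, 0.01% Tween-20, then compound added for 30 min. AlphaScreen streptavidin donor/nickel chelate acceptor beads (10 ug/mL final), 30 min dark, luminescence read.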
# JMJD2A Tudor inh: inhibitors of human JMJD2A Tudor domain; O75164; AlphaScreen JMJD2A-Tudor / H3K4me3 peptide binding; Potency, µM (doses to about 114 µM), inactives show top-dose activity change, negative = inhibition, usual class: inhibitors; 4.4% of 390,000 active; AID 504339; note: % is set by controls: 0 for no effect and ±100 for the full control effect; nearly all actives have a fitted effect of over 50% in size
# TDP1 inh: inhibitors of human tyrosyl-DNA phosphodiesterase TDP1; recombinant TDP1, AlphaScreen DNA substrate cleavage; Potency, µM (titrated, usually from 130 µM), for the others: top-dose activity change, negative = inhibition, most hits filed as inhibitors; 0.28% of 350,000 active; AID 485290; note: % is set by controls: 0 for no effect and ±100 for the full control effect; nearly all actives have a fitted effect of over 40% in size
# Target sequence (Q9NUW8 whole entry, looked up): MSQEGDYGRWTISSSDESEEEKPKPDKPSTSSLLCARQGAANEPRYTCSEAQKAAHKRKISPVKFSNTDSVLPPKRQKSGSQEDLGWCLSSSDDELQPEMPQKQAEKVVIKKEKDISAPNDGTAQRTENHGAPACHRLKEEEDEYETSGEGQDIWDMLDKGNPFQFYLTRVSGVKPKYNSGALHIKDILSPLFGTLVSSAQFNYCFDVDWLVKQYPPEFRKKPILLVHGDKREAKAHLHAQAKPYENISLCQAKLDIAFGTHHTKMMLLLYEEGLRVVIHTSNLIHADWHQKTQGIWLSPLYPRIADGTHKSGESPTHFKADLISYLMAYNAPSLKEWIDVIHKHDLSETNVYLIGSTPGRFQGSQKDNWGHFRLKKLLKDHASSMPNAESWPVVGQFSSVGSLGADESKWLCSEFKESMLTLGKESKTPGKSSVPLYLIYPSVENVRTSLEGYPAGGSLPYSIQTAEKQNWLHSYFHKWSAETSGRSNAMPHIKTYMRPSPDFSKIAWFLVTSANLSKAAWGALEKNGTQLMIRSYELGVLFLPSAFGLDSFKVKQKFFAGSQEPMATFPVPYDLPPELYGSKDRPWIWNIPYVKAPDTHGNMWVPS
#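 Compounds were preincubated with Tdp1 (1 nM final) for 15 min at room temperature before substrate (15 nM final) started a 5 min reaction; beads (10 ug/ml final) were then added for 10 min before AlphaScreen detection.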
# BAZ2B inh: inhibitors of human BAZ2B bromodomain | 4.4% of 360,000 active | AlphaScreen BAZ2B-H3K14Ac peptide displacement | Potency, µM (series often up to 114 µM), for the others: at the highest dose activity change, negative = inhibition, usual class: inhibitors | Q9UIF8; note: % is set by controls: 0 for no effect and ±100 for the full control effect; nearly all actives have a fitted effect of over 60% in size
#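 Complex of BAZ2B and biotin-H3K14Ac (50 nM apiece) forms over 30 min at RT, then faces library compounds up to 110 uM for another 30 min; AlphaScreen beads added, 20 min dark incubation, luminescence read.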
# Sfp inh: inhibitors of Bacillus subtilis Sfp phosphopantetheinyl transferase. Biochemical Sfp PPTase activity, qHTS. 3.5% of 310,000 active. Q9F4F7. Potency, µM, inactives show largest response in the series, negative = inhibition, hits mostly inhibitors;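 note: the enzyme is Sfp with the accession as filed and its product quenches rhodamine fluorescence; 0% = enzyme reaction without inhibitor and -100% = no enzyme wells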
#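 Compounds were incubated with enzyme (final 15 nM) for 15 min at room temperature before substrate addition started the reaction. Fluorescence at 525 nm excitation, 598 nm emission was recorded immediately and after 30 minutes.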
# Starred values were filed as active, the others as inactive; u = inconclusive; x = no result given; [ ] = another dose, or the depositor's remark. Calls come from the whole dose curve; as a rule, active = well fitted curve in the direction sought with a large enough effect; inconclusive = small, poorly fitted or top-dose-only effect, or another doubt; inactive = no such curve, though single readings can be large; an effect the other way counts as inactive or inconclusive. Potency is the fitted concentration of half-maximal effect.
SMILES,G9a inh,HP1b binding inh,JMJD2A Tudor inh,TDP1 inh,BAZ2B inh,Sfp inh
C[C@H]1CCC/C=C/[C@@H]2C[C@H](O)C[C@H]2[C@H](O)[C@H](S(=O)c2ccc(O)cc2)CC(=O)O1 (stereo not given in full),x,u,40µM*,x,x,x
O=C1CCCC2=C1C1(CCOCC1)N=C(Nc1nc3ccccc3o1)N2,x,x,-23%,-5%,x,x
CCOC(=O)c1ccc(N2C(=O)c3n[nH]c(-c4ccco4)c3C2c2ccc([N+](=O)[O-])cc2)cc1 (stereo not given),u,-25%,u,6%,40µM*,-15%
COc1ccc(-c2ccc(C(c3c(C)[nH][nH]c3=O)c3c(C)[nH][nH]c3=O)o2)c([N+](=O)[O-])c1,4µM*,-12%,u,7%,40µM*,20µM*
CC(CNC(=O)CCCn1c(=O)c2cccn2c2cccnc21)c1ccccc1 (stereo not given),-18%[59 µM],22%,-9%,5%,u,x
Cc1cc(Nc2ccc(C)c(F)c2)n2ncnc2n1,-12%[59 µM],60%,-4%[57.1 µM],4%,11%,14%
Cc1ccc2nc(COc3ccccc3NC(=O)COc3ccc(F)cc3)cc(=O)n2c1,0%[59 µM],33%[57 µM],-3%,3%,5%,x
CC(=O)Nc1ccc(N(CC(O)Cn2c3ccccc3c3ccccc32)S(=O)(=O)c2ccc(C)cc2)cc1 (stereo not given),10µM*,5%,-26%,-1%,-26%,22%
CCCc1cc(=O)[nH]c(SCC(=O)Nc2sc(C(N)=O)c(C)c2C(=O)OCCOC)n1,10%[12.7 µM],26%,-6%,4%,14%,x
CCOc1ccc(NS(=O)(=O)c2ccc3c(c2)CCCN3C(=O)C2CCC2)cc1,-3%[59 µM],14%[57 µM],-26%,10%,-7%,x
Cc1ccc(CC(=O)N(C)CC(=O)Nc2ccc(N3CCOCC3)cc2)cc1C,14µM*,23%,-15%,x,-29%,x
CCOc1ccc(N2C(=O)c3[nH]nc(-c4ccc(OC)cc4)c3C2c2cccs2)cc1 (stereo not given),12%[59 µM],14%,-27%,10%,-33%,x
Cc1ccc(-c2ccc(CCC(=O)O)n2NC(N)=S)cc1,u,19%,u,3%,-11%,u
CCN(CC)CCNC(=O)CN1C(=O)CSc2ccc(S(=O)(=O)N3CCOCC3)cc21,6%[59 µM],1%,-24%,3%,0%,x
CCOc1cc(/C=N/NC(=O)N/N=C/c2ccc(O)c(OCC)c2)ccc1O,x,12%,-12%,x,x,x
CC(=O)c1ccc(NC(=O)c2ccc(-c3ccc(Cl)cc3)o2)cc1,u,22%,-16%,0%[12.3 µM],-22%,x
Cn1c(SCC(=O)Nc2ccc3nc(SCC(=O)N4CCCC4)sc3c2)nnc1-c1ccc(N)cc1,10µM*,24%,-23%,35µM*,u,-28%
CC1CCC2(CC1)NC(=O)N(CC(=O)Nc1sc3c(c1C(N)=O)CCC3)C2=O (stereo not given),50µM*,7%,u,u,50µM*,u
CCN(CC)CCCn1c(=S)[nH]c2cc(Cl)ccc2c1=O,u,42%,-24%,12%,9%,1%
CCc1ccc2[nH]c(C(=O)Nc3ccc4c(c3)OCO4)cc2c1,22µM*,-17%,u,x,-33%,-2%
COc1cccc(/C=C/c2nc3ccccc3c(=O)n2-c2ccc(C)c(C)c2)c1OC,-9%[59 µM],37%,-18%,3%,0%,x
CC(=O)CSc1nc2cc3c(cc2cc1C#N)OCCO3,1µM*,21%,-9%,5%,-22%,27%
COc1cc(O)c(NC(C)=O)c2nonc12,22µM*,21%,-35%,0%,7%,35µM*
COC(=O)c1sccc1NC(=O)CN(C)NS(=O)(=O)c1ccc(Cl)cc1,12%[59 µM],10%,-31%,1%,-10%,16%
Cc1ccc(S(=O)(=O)/N=C2\C=C(Nc3cccc(C(=O)O)c3)C(=O)c3ccccc32)cc1,10µM*,u,45µM*,11%,13µM*,-23%
SMILES,G9a inh,HP1b binding inh,JMJD2A Tudor inh,TDP1 inh,BAZ2B inh,Sfp inh
COc1ccc(OC)c(/C=C2\SC(=S)N(NS(=O)(=O)c3ccc(C)cc3)C2=O)c1,5%[2.33 µM],u,50µM*,x,u,11%
O=c1c2ccccc2c(/C=N/n2cnnc2)c(O)n1-c1ccccc1,-10%[12.7 µM],19%,89µM*,0%,u,15%
O=C(O)c1ccc(/C=C2\SC(=S)N(NC(=O)c3ccccc3[N+](=O)[O-])C2=O)cc1,u,16%,-19%,x,-3%,-23%
CCOC(=O)C1=C(CS(=O)(=O)c2ccc(F)cc2)NC(=O)NC1c1ccc(O)c(O)c1 (stereo not given),14µM*,-21%,-30%,-8%,-34%,-8%
Cc1ccc(S(=O)(=O)NCC(=O)N(CC(=O)NCC2CCCO2)Cc2ccc(Cl)cc2)cc1 (stereo not given),0%,19%,4%,12%,-5%,14%
CCn1cc(C(=O)NCCC(C)C)c(=O)c2cc(S(=O)(=O)N(C)C3CCCCC3)ccc21,-4%[59 µM],36%,-12%,7%,x,x
Cc1cccc(N(Cc2cc(=O)[nH]c3ccccc23)C(=O)CCl)c1,5.6µM*,-3%,56µM*,x,-17%,u
COC(=O)c1ccc(N=Cc2c(-c3ccccc3)[nH][nH]c2=O)cc1,40µM*,14%,-5%,4%,u,7%
CN(C)CCCN(C(=O)c1ccc(S(=O)(=O)N2CCCCC2)cc1)c1nc2cc3c(cc2s1)OCO3,50µM*,u,u,6%,u,-14%
CCOC(=O)c1cc(-c2ccc(C)cc2)n(CCC(=O)Nc2ccc(OC)c(OC)c2)c1C,u,u,u,9%,u,x
CCOc1ccc(NC(=O)C(C)Sc2nnc(C)n2C)cc1 (stereo not given),-11%[59 µM],5%,u,8%,-5%,11%
O=C(/C=C/c1ccncc1)c1cc(Cl)ccc1O,22µM*,u,35µM*,11%,45µM*,-26%
Fc1ccc(-n2c(-c3ccc4ccccc4n3)n[nH]c2=S)cc1Cl,u,21%,-24%,-3%,-23%,19%
COc1ccc(CCNC(=O)C2=CCN(S(=O)(=O)c3ccc(F)cc3)CC2)cc1OC,u,17%,-14%,0%,-3%,1%
Nc1nnc(SCC(=O)NNC(=O)c2ccc(Cl)cc2)s1,8.9µM*,23%,-17%,1%,-1%,x
CCc1n(CC(O)COCc2ccccc2)c2ccccc2[n+]1C (stereo not given),45µM*,24%,u,8%,u,-4%
COc1ccc(/C=C2\SC(=S)N(NS(=O)(=O)c3ccccc3)C2=O)c(OC)c1,u,6%,-26%,x,-21%,u

# Screens: PubChem BioAssay, National Center for Advancing Translational Sciences (NCATS)
